# Test results: PubChem BioAssay AID652105 (National Center for Advancing Translational Sciences (NCATS), 2013)
# In all, about 330,000 compounds went through this assay and about 4,100 (1.2%) were called active. Not shown: some 2% with an inconclusive outcome. Rule for the calls: active = max response of -50% or lower; inconclusive = between -30% and -50%; inactive = -30% or higher. The full list was thinned out, with actives kept by preference.
# Target: Phosphatidylinositol 5-phosphate 4-kinase type-2 alpha (Homo sapiens) (UniProt P48426)
# Assay: qHTS for Inhibitors of phosphatidylinositol 5-phosphate 4-kinase (PI5P4K); note: value at the top dose of about 77 µM
# Settings: PI5P4Kalpha enzyme, ADP-Glo luminescence, 60 min; active compounds read low
# Outline: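 Quantitative HTS of the MLSMR library against PI5P4Kalpha with substrate. ATP added last at 5 microM final; room temperature, 60 minutes. Remaining ATP depleted, ADP converted and read as luminescence.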
# % is set by controls: 0 for no effect and ±100 for the full control effect.
# Phosphatidylinositol 5-phosphate 4-kinase type-2 alpha (Homo sapiens), sequence (P48426 whole entry, looked up): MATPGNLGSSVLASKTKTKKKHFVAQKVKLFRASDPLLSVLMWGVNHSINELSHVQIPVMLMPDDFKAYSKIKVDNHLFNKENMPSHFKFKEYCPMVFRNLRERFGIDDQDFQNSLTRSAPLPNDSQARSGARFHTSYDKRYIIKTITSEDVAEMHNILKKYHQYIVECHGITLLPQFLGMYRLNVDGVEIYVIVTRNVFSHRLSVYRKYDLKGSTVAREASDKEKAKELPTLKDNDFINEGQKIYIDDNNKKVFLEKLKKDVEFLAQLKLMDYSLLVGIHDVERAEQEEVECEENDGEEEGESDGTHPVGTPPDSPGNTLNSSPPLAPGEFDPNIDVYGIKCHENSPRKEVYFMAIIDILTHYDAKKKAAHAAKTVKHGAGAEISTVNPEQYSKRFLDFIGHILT
row,Compound,max response
1,N=c1c2c3c(sc2ncn1N)CCCCC3,0.011% (inactive)
2,COCCNC(=O)C1C(=O)Nc2ccccc2C(=O)N1c1ccc2c(c1)OCCO2 (centres undefined),7.16% (inactive)
3,C=CCC[C@@H](CCCCC)OC(=O)/C=C/[C@@H](O)[C@H](O)C[C@H](O)CC=C,17.3% (inactive)
4,Cc1cc(N2C(=O)C(O)=C(C(=O)c3ccc(C)o3)C2c2ccc(OCc3ccccc3)cc2)no1 (centres undefined),-59.9% (active)
5,O=c1[nH]c(N2CCOCC2)nc2ccccc12,-4.73% (inactive)
6,NS(=O)(=O)c1ccc(N=Nc2c(O)[nH]c3ccc(Br)cc23)cc1,-0.139% (inactive)
7,NNc1cccc(C=Cc2ccccc2)cc1=O,-74.4% (active)
8,COc1cc(Cn2c3ccc(NC(=O)CC(C)c4ccccc4)cc3c(=O)n2C)ccc1F (centres undefined),2.27% (inactive)
9,COc1cccc(/C=N/Nc2ccc(S(=O)(=O)Nc3ccccc3C(=O)O)cc2[N+](=O)[O-])c1O,-74.4% (active)
10,COC(=O)C[C@H]1C=C[C@H](NC(=O)c2ccc(F)cc2)[C@@H](CO)O1,-0.944% (inactive)
11,O=[N+]([O-])c1cc(Cl)cc(/C=N/NC(=S)Nc2cc(S(=O)(=O)N3CCOCC3)ccc2Cl)c1O,-78.8% (active)
12,Cc1nn(CC(=O)N/N=C/c2ccc(F)cc2)c(C)c1[N+](=O)[O-],-2.33% (inactive)
13,N#C/C(=C(/O)COc1cccc2ccccc12)c1nc2ccccc2[nH]1,-15.3% (inactive)
14,CCC(C(=O)NCc1ccccc1)n1c(Cc2cc(F)cc(F)c2)nc2ccccc21 (centres undefined),0.77% (inactive)
15,O=C(COc1ccccc1)Nc1ccc(C(=O)N2CCCC2)cc1,6.33% (inactive)
16,Cc1nn(-c2ccc([N+](=O)[O-])cc2)c(N)c1-c1ccccc1,-3.48% (inactive)
17,CC(Sc1ccc(S(=O)(=O)N2CCN(C)CC2)cn1)C(=O)NC1CCCC(C)C1C (centres undefined),0.777% (inactive)
18,CN1C2CCC1CC(NC(=O)c1ccc([N+](=O)[O-])cc1)C2 (centres undefined),0.848% (inactive)
19,O=C1CSC(=S)N1c1ccc(O)cc1,-3.72% (inactive)
20,CCC(c1nnnn1Cc1ccco1)N(CCc1ccccc1)Cc1cc2cccc(C)c2[nH]c1=O (centres undefined),-1.38% (inactive)
21,Cc1cccc(C(=O)OCC(=O)Nc2sc3c(c2C#N)CCC3)c1,-29.9% (inactive)

row,Compound,max response
1,CCc1nc2ccc(C(=O)Nc3ccc(OC)c(OC)c3)cn2c1N(C)C(=O)c1cccc(OC)c1,3.96% (inactive)
2,O=C(N/N=C\c1cc(Br)c(Br)o1)C1COc2ccccc2O1 (centres undefined),1.1% (inactive)
3,CC(=O)OCC(C)n1c(=O)c2ccccc2n1C(C)=O (centres undefined),-0.324% (inactive)
4,O=S1(=O)CCN(C2CCCCCCCCCCC2)CC1,7.96% (inactive)
5,CS(=O)(=O)c1ccc2c(c1)SC1=NC(=O)/C(=C/c3ccco3)C(=N)N12,-79.5% (active)
6,CCCCN(C=O)c1c(CC)nc2c(OCCC3CCCCC3)cccn12,-11.5% (inactive)
7,COC(=O)c1ccc2nc(-c3cccc(Br)c3)c(Cc3ccccc3C(F)(F)F)n2c1,4.18% (inactive)
8,COc1ccc(C(C)(NC(C)=O)c2nc(-c3ccc(S(C)(=O)=O)cc3)cs2)cc1 (centres undefined),-2.22% (inactive)
9,CC(C)N(C(=O)CSc1nnc(NC2CC2)s1)c1ccccc1,2.4% (inactive)
10,CN(C(=O)COC(=O)c1cc(-c2ccco2)nc2ccccc12)C1CCS(=O)(=O)C1 (centres undefined),-66.2% (active)
11,CCCCOCCCNC(=O)C[C@@H]1C[C@@]2(C(=O)OC)CCCCC=C2N(CCC2=CCCCC2)C1=O,17.9% (inactive)
12,Cc1cc(NC(=O)CSc2nnc(-c3ccco3)n2N)no1,-9.01% (inactive)
13,CC(C)c1cccc(-c2csc(C(O)c3ccccc3)n2)c1 (centres undefined),28.3% (inactive)
14,C=CCOc1cccc(C2C(C(=O)c3ccc(C)o3)=C(O)C(=O)N2CCN2CCOCC2)c1 (centres undefined),2.35% (inactive)
15,CC(C)C[C@H]1CNC(=S)N1C[C@H]1CCCN1C[C@H](Cc1ccc(O)cc1)N1C[C@H](Cc2ccc(O)cc2)N(CC2CCCCC2)C1=S,-6.15% (inactive)
16,N#CC1=C(N)Oc2[nH]c(=S)[nH]c(=O)c2C12C(=O)Nc1ccccc12 (centres undefined),-89.2% (active)
17,CCOC(=O)[C@]12CCCC=C1N(CCC1=CCCCC1)C(=O)[C@H](CC(=O)N1CCCCC1)C2,-3.48% (inactive)
18,COc1ccc(S(=O)(=O)Nc2ccc3c(c2)OCO3)cc1Cl,-4.52% (inactive)
19,COc1cccc(CN(C)C(=O)CC[C@H]2O[C@@H](n3cnc4c(NC(=O)c5ccccc5)ncnc43)[C@H](O)[C@@H]2O)c1,-6.93% (inactive)
20,O=C1NN(c2ccccc2)C(=O)/C1=C/c1ccc(-c2cccc(C(=O)O)c2)o1,-59.1% (active)
21,CC=CCn1c(SCCCc2ccccc2)nc2c1c(=O)[nH]c(=O)n2C,-3.45% (inactive)

row,Compound,max response
1,CCc1nc2c(OCc3ccc(Cl)cc3Cl)cccn2c1N(C)C(=O)C(C)C,2.81% (inactive)
2,CCCCc1c(-c2ccc(Br)cc2)ncn1CCc1ccccc1OC,11.5% (inactive)
3,CCCCC[C@H](C)N1C[C@@H](COCc2ccccc2)Oc2cc(N3CC[C@@H](N(C)C)C3)ccc2S1(=O)=O,27.1% (inactive)
4,FC(F)(F)c1cccc(-c2nc3ccccc3n2C(c2ccccc2)c2nc3ccccc3[nH]2)c1 (centres undefined),-4.13% (inactive)
5,COc1cccc(NC(=O)CN(C)C(=O)c2cc(Cl)nc3ccccc23)c1,0.592% (inactive)
6,CC(=O)c1ccc(-c2cnc3c(NC=O)cc(-c4cccc(NS(C)(=O)=O)c4)cn23)cc1,-83.7% (active)
7,CC1=C(C(=O)N2CCOCC2)CC(CC(=O)NCCCN(C)C)C(=O)N1Cc1ccc(C(C)(C)C)cc1 (centres undefined),1.54% (inactive)
8,O=C(Cn1cnc2c(OCc3ccccc3)ncnc21)NCCCn1ccnc1,1.01% (inactive)
9,O=S1(=O)CC(N2CCN(CCO)CC2)CN1Cc1cn(Cc2ccc(Cl)cc2)nn1 (centres undefined),-1.75% (inactive)
10,OC[C@@H]1CN(C2CCCC2)C[C@H](n2cnc3c(NC4CCC4)ncnc32)O1,-2.43% (inactive)
11,COc1ccc(-c2cc(=O)c3c(O)cc(O[C@@H]4O[C@H](CO[C@@H]5O[C@@H](C)[C@H](O)[C@@H](O)[C@H]5O)[C@@H](O)[C@H](O)[C@H]4O)cc3o2)cc1O,0.0751% (inactive)
12,COC(=O)c1ccc2nc(-c3ccc(Cl)cc3)c(Cc3cccc(F)c3)n2c1,7.01% (inactive)
13,CCOC(=O)c1cc2c(=O)[nH]c(C(Cl)(Cl)Cl)nc2o1,-59.5% (active)
14,C=CCC1=C/C(=C\c2c(N)n3nc(CC(=O)N4CCOCC4)sc3nc2=O)C=C(OC)C1=O,-61.1% (active)
15,Cc1ccc(S(=O)(=O)N2CCC(=O)N([C@H](COCc3ccccc3)C(C)C)CC2)cc1,-1.43% (inactive)
16,N#CCc1c(C#N)c(N)nc(N2CCCC2)c1C#N,-5.04% (inactive)
17,CCOP(=O)(OCC)C(Cc1ccccc1)N=C(c1ccccc1)c1ccccc1 (centres undefined),10.7% (inactive)
18,CCOC(=O)[C@H]1Nc2ccc(Cl)cc2[C@@H]2[C@H]1C1CC(c3ccccc31)N2C(=O)OCc1ccccc1 (some centres undefined),19.9% (inactive)
19,CC(=O)c1nn(-c2ccccc2)c(=Nc2ccccc2)cc1C,-0.302% (inactive)
20,O=C(Nc1ccc(OCCO)cc1)c1csc([C@H]2C[C@H](O)[C@@H](CO)O2)n1,-3.56% (inactive)
21,COC(=O)[C@]12CCCCC=C1N(CCC1=CCCCC1)C(=O)[C@H](CC(=O)N1CCSCC1)C2,6.76% (inactive)

row,Compound,max response
1,COc1cccc(CNC(=O)[C@@H]2CCCN2C(=O)[C@@H]2CCCN2C(=O)c2ccccc2)c1,-1.24% (inactive)
2,CCCCn1nnnc1C(c1cccc(OC)c1OC)N1CCN(C/C=C/c2ccccc2)CC1 (centres undefined),0.353% (inactive)
3,COc1ccc(C2OC(CCc3ccccc3)Cc3[nH]c(=S)[nH]c(=O)c32)cc1 (centres undefined),-4.14% (inactive)
4,CCOC(=O)[C@]12CCCC=C1N(Cc1ccc(Cl)cc1Cl)C(=O)[C@H](CC(=O)N1CCCCC1)C2,12% (inactive)
5,O=C(CNC(=O)c1ccc(Br)o1)Nc1ccccc1,-2.2% (inactive)
6,COC(=O)C1=C(C)N(C)C(=O)NC1c1ccc([N+](=O)[O-])o1 (centres undefined),-6.27% (inactive)
7,CCCc1[nH]nc2c1C(c1ccc(Br)s1)C(C#N)=C(N)O2 (centres undefined),-24.7% (inactive)
8,CC(CNC(=O)c1ccc(Br)o1)NC(=O)c1ccc(Br)o1 (centres undefined),-54.6% (active)
9,CC(=O)Nc1cccc(-c2cc(NC=O)c3ncc(-c4ccc(F)c(Cl)c4)n3c2)c1,-70.3% (active)
10,O=C1CSC(=S)N1/N=C/c1ccc(O)c([N+](=O)[O-])c1,-104% (active)
11,C=CCn1cnc2scc(-c3ccccc3)c2c1=O,-1.04% (inactive)
12,CCCc1ccc(C(O)c2ncc(-c3cccc(OC)c3)[nH]2)cc1 (centres undefined),14% (inactive)
13,N#Cc1c(-c2ccc(Cl)cc2)c2c([nH]c1=S)CCCC2,-61.4% (active)
14,CC(C)(C)c1nnc2sc(SCC(O)=C(C#N)c3nc4ccccc4[nH]3)nn2c1=O,-56.5% (active)
15,C[C@@H]1CN([C@H](C)CO)S(=O)(=O)c2ccc(C#C[C@@H](C)O)cc2O[C@@H]1CN(C)Cc1ccc(-c2ccccc2)cc1,2.03% (inactive)
16,N#Cc1c(N2CCCCC2)nc(N)c2c(N)nc(SCC(=O)O)cc12,-86.9% (active)
17,Nc1ccccc1SCc1cc([N+](=O)[O-])cc2c1OCOC2,0.872% (inactive)
18,N=c1c2c3c(sc2ncn1N)CCCC3,-4.92% (inactive)
19,COc1cccc(-c2cc3nc(NCc4ccccc4OC)n(C)c(=O)c3s2)c1,21.3% (inactive)
20,Cc1ccc2[nH]cc(CCCN3C(=O)c4ccccc4C3=O)c2c1,-7.36% (inactive)
21,O=C(c1ncn2c1c(=O)[nH]c1ccccc12)N1CCc2ccccc2C1,-1.33% (inactive)
